Luc counter: Kinase-Glo luciferase inhibition (counter-screen); Kinase-Glo luciferase, ATP luminescence, 8 min; Q27757; hit rate 0.28% among 200,000; Potency, µM (series often up to 38.3 µM), without a hit: at the highest dose activity change, negative = inhibition, most hits filed as inhibitors; note: % is set by controls: 0 for no effect and ±100 for the full control effect; nearly all actives have a fitted effect of over 60% in size
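Inhibition of Kinase-Glo luciferase light generation was assessed at 10 uM ATP in pH 7.2 imidazole buffer, with luminescence measured after eight minutes at ambient temperature.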
NPC1 prom act: activators of NPC1 promoter; Huh7 NPC1 promoter luciferase reporter, 24 h; Potency, µM (highest dose often 9.22 µM), for inactives: at the highest dose activation, hits mostly activators; hit rate 2.4% among 320,000; note: % of control where 0% means no effect; nearly all actives have a fitted effect of over 60% in size
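Quantitative HTS used a cell-based reporter: Huh7 cells stably bearing the NPC1 promoter upstream of luciferase were treated with compounds for 24 h, and promoter activation was read as luminescence.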
SMN2 splice up: increases expression of the SMN2 splice variant. HEK293 SMN2-luciferase splicing reporter, luminescence, 30-36 h. Potency, µM (series often up to 46.1 µM), inactives show top-dose activity change, positive = activation, actives largely listed as activators. hit rate 2.8% among 210,000; note: % of control where 0% means no effect; nearly all actives have a fitted effect of over 55% in size
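qHTS luciferase splicing reporter: luminescence rises when SMN2 exon 7 is included in transfected HEK293 cells. Compound exposure lasted 30-36 h at 37C, with 4.5 mM final sodium butyrate as control, followed by a ONE-Glo read.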
Rab9 prom act: Rab9 promoter activation | Huh7 Rab9 promoter-luciferase reporter, luminescence, 24 h | Potency, µM (series often up to 9.22 µM), for the others: top-dose activation, negative = inhibition, hits mostly activators | hit rate 2.8% among 320,000 | AID 485297; note: % of control where 0% means no effect; nearly all actives have a fitted effect of over 60% in size
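Measured in stably transfected Huh7 cells bearing a Rab9 promoter–luciferase construct: 24 h compound treatment at 37 °C, followed by luminescence detection.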
FLuc modulator: counter-screen for miR-21 project: firefly luciferase inhibitors or activators. P08659. purified FLuc, Km substrates, luminescence inhibition. Potency, µM (top dose mostly 57.5 µM), without a hit: at the highest dose activity change, negative = inhibition, most hits filed as inhibitors. hit rate 6.9% among 360,000. AID 588342;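 note: plate controls were vehicle for no effect and reference inhibitor for full effect; nearly all actives have a fitted effect of over 55% in size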
Target sequence (P08659 whole entry, looked up): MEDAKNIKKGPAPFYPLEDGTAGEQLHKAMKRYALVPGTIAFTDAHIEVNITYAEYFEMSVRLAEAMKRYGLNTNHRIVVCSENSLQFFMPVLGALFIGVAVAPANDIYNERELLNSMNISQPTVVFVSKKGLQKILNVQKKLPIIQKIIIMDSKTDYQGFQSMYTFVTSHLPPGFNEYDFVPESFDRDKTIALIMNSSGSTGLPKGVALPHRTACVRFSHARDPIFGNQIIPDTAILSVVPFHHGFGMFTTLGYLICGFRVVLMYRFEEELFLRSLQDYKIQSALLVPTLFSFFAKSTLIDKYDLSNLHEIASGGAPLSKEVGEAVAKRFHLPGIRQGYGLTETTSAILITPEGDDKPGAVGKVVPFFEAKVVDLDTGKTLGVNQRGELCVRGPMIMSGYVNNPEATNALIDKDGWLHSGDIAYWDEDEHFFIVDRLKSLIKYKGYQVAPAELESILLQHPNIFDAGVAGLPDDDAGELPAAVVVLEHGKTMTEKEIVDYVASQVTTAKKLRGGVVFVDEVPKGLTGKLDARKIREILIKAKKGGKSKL
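Purified P. pyralis luciferase (10nM final) with 10uM D-luciferin and 10uM ATP (Km levels) in 50mM Tris acetate pH 7.5, 10mM Mg acetate, 0.01% Tween-20, 0.05% BSA; qHTS 6-point titration, ~60 µM downward; luminescence read.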
ELG1 genotoxic: induces genotoxicity in HEK293T cells with luciferase-tagged ELG1 | hit rate 1.3% among 330,000 | Potency, µM (doses to about 46 µM), for inactives: top-dose activity change, positive = activation, actives largely listed as activators | HEK293T ELG1-luciferase reporter, luminescence, 16 h; note: % of control where 0% means no effect; nearly all actives have a fitted effect of over 60% in size
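16 hr compound incubation (37 °C, 5% CO2) of HEK293T cells carrying luciferase-tagged ELG1; luciferase then measured by ONE-Glo luminescence after 30 min at RT.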
Numbers without * were called inactive; ? = inconclusive; / = no result given; ! = a repeat was not active; [ ] = dose if it differs, or a comment. In the library only some 7.5% were active in any assay of this set; here they are far more common. Calls come from the whole dose curve; as a rule, active = well fitted curve in the direction sought with a large enough effect; inconclusive = small, poorly fitted or top-dose-only effect, or another doubt; inactive = no such curve, though single readings can be large; an effect the other way counts as inactive or inconclusive. Potency is the fitted concentration of half-maximal effect.

SMILES	Luc counter	NPC1 prom act	SMN2 splice up	Rab9 prom act	FLuc modulator	ELG1 genotoxic
Cc1ccc(C(=O)NC(Cc2ccc(C(C)(C)C)cc2)C(=O)O)cc1 (stereo not drawn)	/	/	/	/	/	-3.1%
COc1ccccc1NC(=O)c1ccccc1NC(=O)c1cc(Cl)ccc1NC(=O)c1ccco1	-0.4%	-1.4%	9.8%	3.5%	8.9%	0.8%
CCc1oc2ccccc2c1C(=O)c1cc(Br)c(O)c(Br)c1	12.8%	-1.3%	-8.6%	-4.7%	15.1µM*!	-0.4%
N/C(=N\OC(=O)COc1ccc2ccccc2c1Br)c1ccccn1	0.1%	?	?	?	21.3µM*	?
Cc1c(C(=O)N2CCOCC2)oc2ccc(S(=O)(=O)N3CCCC3)cc12	-0.2%	?	1.7%	0.0158µM*	-5.5%	/
Cc1ccc(-c2cc(C(=O)OCC(=O)N(C)c3c(N)n(Cc4ccccc4)c(=O)[nH]c3=O)c3ccccc3n2)o1	/	8.0%	/	19.1%	2.39µM*	?
CCc1[nH]nc(C(=O)N/N=C/c2ccncc2)c1C	/	2.82µM*	/	3.16µM*	10.7µM*	23.1µM*
C(=N\Nc1nc(-c2ccccc2)cs1)/c1ccco1	1.7%	2.82µM*	14.1µM*	3.16µM*	2.69µM*	?
COc1ccccc1NC(=O)Cn1c2ccccc2c2nc3n(c(=O)c21)CCS3	-7.4%	-1.6%	23.2%	-0.3%	-9.5%	-4.6%
COc1ccc(CNc2ccc(-c3ccccc3OC)nn2)cc1	2.4%	11.2%	6.4%	2.8%	-16.5%	0.9%
CC(C)CCNC(=O)C1CCN(S(=O)(=O)c2cccc3nsnc23)CC1	/	/	-7.4%	/	-1.3%	/
O=C(NCCCn1ccnc1)c1cc(-c2cccs2)on1	-1.2%	?	-1.7%	3.16µM*	?	?
Cc1ccccc1OCC(=O)Nc1ccncc1	/	-5.5%	/	-4.3%	?	1.7%
CN(C)c1ccc(CNC(=O)c2ccc3nc(CCc4ccccc4)oc3c2)cc1	/	/	/	/	-5.1%	/
Clc1ccc(-n2ncc3c(NCc4cccnc4)ncnc32)cc1Cl	/	0.501µM*	/	1.12µM*	1.07µM*	?
O=C(c1ccc(C(F)(F)F)cc1)n1ccc(-c2cccs2)n1	/	-3.2%	/	1.4%	15.1µM*	0.2%
O=C(NCCOc1ccccc1)c1cc2ccccc2o1	-3.7%	/	10µM*	/	5.36µM*	/
COc1ccc2nc(NC(=O)CSc3nnc(C)s3)sc2c1	-0.3%	2.51µM*	26.2%	?	?	20.6µM*
CC(=O)c1ccc(Nc2nc3ccccc3nc2NS(=O)(=O)c2cccs2)cc1	/	0.0%	/	-4.5%	19µM*	-14.4%
Cc1ccc(CSc2nc3c([nH]c4ccccc43)c(=O)n2C)cc1	/	/	/	/	-0.9%	/
CCOc1ccc(CNC(=O)Cn2ccc3cc(S(=O)(=O)N4CCCCC4)ccc32)cc1	/	/	/	/	-3.6%	/
Oc1ccc(Cl)cc1N=Cc1sc2ccccc2c1Cl	-0.8%	1.8%	-17.0%	0.8%	-17.1%	28.7%
CC(=O)NC(=S)Nc1sc2c(c1C(N)=O)CCC(C)C2 (stereo not drawn)	-0.6%	2.82µM*	/	1.58µM*	9.53µM*	?
COc1cc(-c2noc(-c3ccc(NCC4CCCO4)c([N+](=O)[O-])c3)n2)cc(OC)c1OC (stereo not drawn)	/	/	/	/	21.3µM*	/
COc1cc(/C=N/N=C/c2cc(OC)c(O)c(OC)c2)cc(OC)c1O	-4.1%	0.5%	14.0%	0.2%	16.9µM*	3.1%
SMILES	Luc counter	NPC1 prom act	SMN2 splice up	Rab9 prom act	FLuc modulator	ELG1 genotoxic
CCOc1ccc2nc(NC(=O)c3ccccn3)sc2c1	/	0.1µM*	/	?	0.379µM*	?
COc1cc(CNc2ccc(C)c(C)c2)cc(OC)c1OC	1.2%	-34.9%	-1.7%	-11.7%	-13.8%	17.3%
COc1ccc(NC(=O)Cn2nnnc2-c2ccccc2F)c(C)c1	/	/	3.0%	/	-4.4%	/
CC(=O)c1nnn(-c2ccc(F)cc2F)c1C	/	-1.2%	/	3.4%	-0.3%	-0.4%
COC(=O)c1cc2sccc2n1CC(=O)Nc1ccc(C)cc1C	/	/	-2.4%	/	-10.5%	/
O=C(N/N=C/c1cccnc1)c1ccc2c(c1)OCCO2	?	?	8.91µM*	3.16µM*	6.01µM*	?
O=S(=O)(c1ccccc1)n1ccc(-c2cnc(-c3ccccc3)s2)n1	-7.1%	?	46.3%	?	15.1µM*	?
CN1CCc2c(sc(/N=C/c3c[nH]c4ccccc34)c2C#N)C1	/	17.0%	/	2.82µM*	1.35µM*	?
COc1cc(OC)c(C(=O)OCC(=O)c2cc(C)n(CC3CCCO3)c2C)cc1OC (stereo not drawn)	2.9%	-1.3%	7.1%	2.6%	21.3µM*	1.6%
Cc1c(/C(O)=C2\C(=O)C(=O)N(CCN(C)C)C2c2cccs2)cnn1-c1ccccc1 (stereo not drawn)	2.5%	2.51µM*	-18.9%	4.47µM*	?	-1.0%
COc1ccccc1C(=O)NNC(=O)c1cccc(F)c1	?	?	3.16µM*	?	15.1µM*	?
O=C(O)c1cc(-c2cc3ccccc3o2)nn1-c1ccccc1	1.7%	-3.6%	12.6%	13.9%	?	5.1%
Cc1ccc(/C(N)=N/OC(=O)c2ccc(C)cc2Cl)cc1	-3.9%	1.12µM*	?	0.708µM*	0.849µM*	?
CC1=NN(c2ccc(C(=O)O)cc2)C(=O)/C1=C\c1ccc(OC(=O)c2cccs2)cc1	0.5%	-5.8%	7.5%	1.5%	23.9µM*	-0.9%
CCNC(=O)c1sc2cc(C)ccc2c1Cl	-0.4%	?	29.5%	3.16µM*	10.7µM*	?
C=CC[C@H](N)C(=O)O	-2.4%	8.2%[46.1 µM]	-8.4%	18.4%[46.1 µM]	/	/
CCN(CC)CCCNC(=O)Cc1ccc(NC(=O)N2CCCCc3ccccc32)cc1	/	/	/	/	3.6%	/
COc1ccc(CCNC(=O)c2cc(C)nc3c2c(C)nn3-c2ccccc2)cc1OC	/	/	/	/	0.5%	/
N/C(=N\OC(=O)c1cccc(F)c1)c1ccccn1	/	3.55µM*	/	1.58µM*	1.07µM*	?
NC[C@@H]1O[C@@H](O[C@H]2[C@H](O)[C@H](O[C@@H]3O[C@H](CO)[C@@H](O)[C@H](N)[C@@H]3O)[C@@H](N)C[C@H]2N)[C@H](N)C[C@@H]1O	1.7%[17.1 µM]	/	-29.2%[20.6 µM]	/	/	/
C=Cc1ccc(Cn2c(=O)n(-c3cccc(Cl)c3)c(=O)c3c4c(sc32)CN(C(C)=O)CC4)cc1	/	/	11.3%	/	2.7%	/
O=C(CNc1ccccc1)N/N=C/c1ccc2c(c1)OCCO2	4.0%	1.6%	?	0.2%	9.53µM*	0.8%
O=C(N/N=C/c1ccc[nH]1)c1cc(-c2ccc(Cl)cc2)nc2ccccc12	-1.1%	-11.2%	-33.1%	-3.5%	12µM*	-11.5%
